# HP1b chromo inh: HTS for Inhibitors of HP1-beta Chromodomain Interactions with Methylated Histone Tails; AlphaScreen HP1-beta / biotin-H3K9me3 peptide binding; Potency, µM (highest dose often 114 µM), actives largely listed as inhibitors; actives 0.56% (n = 390,000); AID 540317, 2011; further: nearly all actives have a fitted effect of over 70% in size
#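 AlphaScreen: HP1-beta (50 nM) preformed 30 min with biotin-H3(1-18)K9me3 peptide (50 nM) in PBS pH 7.4, 0.01% Tween-20. Compound added for 30 min at RT, then streptavidin donor/nickel chelate acceptor beads (10 ug/mL) for 30 min.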
# Sfp inh: qHTS Assay for Inhibitors of Bacillus subtilis Sfp phosphopantetheinyl transferase (PPTase) | Biochemical Sfp PPTase activity, qHTS | Potency, µM, actives largely listed as inhibitors | actives 3.5% (n = 310,000) | AID 1490, 2009;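 further: the enzyme is Sfp with the accession as filed and its product quenches rhodamine fluorescence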
#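 With Hepes-Na pH 7.6 buffer containing 10 mM MgCl2, Sfp (15 nM) modified BHQ-2-YbbR (12.5 uM) using rhodamine-CoA (5 uM). Two reads 30 minutes apart at 525/598 nm yielded each well's rate.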
# G9a inh: qHTS Assay for Inhibitors of Histone Lysine Methyltransferase G9a; Histone-lysine N-methyltransferase EHMT2 (Homo sapiens), Q96KQ7; G9a H3K9 monomethylation, AlphaScreen, 2 h; Potency, µM (doses to about 102 µM), most hits filed as inhibitors; actives 8.8% (n = 350,000); further: nearly all actives have a fitted effect of over 75% in size
#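 Step 1: enzyme (final 20 nM) with compound, 15 min RT. Step 2: substrate peptide 500 nM and SAM 20 uM, 2 h RT. Step 3: anti-H3K9me1 antibody and AlphaScreen beads, 10 min, then plate read.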
# JMJD2A Tudor: qHTS Assay for Inhibitors of JMJD2A-Tudor Domain | AlphaScreen JMJD2A-Tudor / H3K4me3 peptide binding | Lysine-specific demethylase 4A (Homo sapiens), O75164 | actives 4.4% (n = 390,000) | Potency, µM (doses to about 114 µM), most hits filed as inhibitors; further: nearly all actives have a fitted effect of over 50% in size
# Target sequence (O75164 whole entry, looked up, the tested form may be a part): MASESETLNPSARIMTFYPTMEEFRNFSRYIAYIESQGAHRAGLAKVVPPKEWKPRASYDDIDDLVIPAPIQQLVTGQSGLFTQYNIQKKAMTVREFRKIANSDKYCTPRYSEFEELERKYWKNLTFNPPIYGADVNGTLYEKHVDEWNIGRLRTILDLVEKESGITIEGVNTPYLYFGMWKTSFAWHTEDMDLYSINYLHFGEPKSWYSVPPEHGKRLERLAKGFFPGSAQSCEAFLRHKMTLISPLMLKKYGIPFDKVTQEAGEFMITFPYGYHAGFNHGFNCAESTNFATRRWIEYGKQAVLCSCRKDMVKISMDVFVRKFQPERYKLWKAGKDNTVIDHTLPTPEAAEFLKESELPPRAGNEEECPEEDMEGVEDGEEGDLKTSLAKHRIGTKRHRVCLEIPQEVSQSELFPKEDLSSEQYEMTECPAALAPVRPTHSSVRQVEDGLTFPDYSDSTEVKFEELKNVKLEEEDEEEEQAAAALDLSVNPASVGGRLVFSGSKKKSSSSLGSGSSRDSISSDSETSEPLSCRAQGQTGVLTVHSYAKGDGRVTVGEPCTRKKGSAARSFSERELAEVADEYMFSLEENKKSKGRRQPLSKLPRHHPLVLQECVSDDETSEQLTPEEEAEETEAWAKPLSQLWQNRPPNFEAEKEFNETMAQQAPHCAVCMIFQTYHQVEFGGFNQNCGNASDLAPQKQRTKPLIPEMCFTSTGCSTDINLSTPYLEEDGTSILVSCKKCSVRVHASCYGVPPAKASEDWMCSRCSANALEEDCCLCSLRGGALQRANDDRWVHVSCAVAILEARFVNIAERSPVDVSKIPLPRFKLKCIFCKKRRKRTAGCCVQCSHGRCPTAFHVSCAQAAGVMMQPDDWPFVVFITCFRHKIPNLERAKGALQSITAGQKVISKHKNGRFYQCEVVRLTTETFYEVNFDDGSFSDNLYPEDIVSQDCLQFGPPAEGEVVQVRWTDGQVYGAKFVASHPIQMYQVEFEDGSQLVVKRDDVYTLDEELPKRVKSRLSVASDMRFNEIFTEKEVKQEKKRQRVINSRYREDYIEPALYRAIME
# BAZ2B block: qHTS Assay for Inhibitors of BAZ2B; AlphaScreen BAZ2B-H3K14Ac peptide displacement; AID 504333, 2011; Potency, µM (series often up to 114 µM), most hits filed as inhibitors; actives 4.4% (n = 360,000); further: nearly all actives have a fitted effect of over 60% in size
#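 BAZ2B (50 nM) with biotin-H3(5-23)K14Ac peptide (50 nM) in PBS pH 7.4, 0.01% Tween-20, preformed 30 min, then compound 30 min at room temperature; top concentration 110uM. AlphaScreen streptavidin donor/nickel chelate acceptor beads (10 ug/mL final), 20 min dark, signal read.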
# Numbers stand for hits; n = inactive; u = inconclusive; x = no result shown; ! = a repeat was not active; [ ] = remark or other dose. Sampled rows, rich in hits. Any-hit rate of the full collection: about 12%. The call rests on the fitted dose curve; in most records, active means well fitted curve in the direction sought with a large enough effect; inconclusive means small, poorly fitted or top-dose-only effect, or another doubt; inactive means no such curve, though single readings can be large; an effect the other way counts as inactive or inconclusive.
SMILES,HP1b chromo inh,Sfp inh,G9a inh,JMJD2A Tudor,BAZ2B block
COc1cccc(OC)c1OCCCOc1c(OC)cccc1OC,n,n,n,n,n
CC(C)CCN1CCc2nc(COc3ccccc3)c3c(c2C1)COC(C)C3 (configuration not stated),x,n,x,x,x
O=C(c1ccc(S(=O)(=O)N2CCC(c3nc4ccccc4s3)CC2)cc1)N1CCOCC1,n,u,40µM,n,n
CCC1(C)NC(=O)N(CC(=O)c2cc(C)n(C3CC3)c2C)C1=O (configuration not stated),n,x,u,n,n
COC(=O)c1sc(N2C(=O)C(O)=C(C(=O)c3ccc(C)o3)C2c2cccs2)nc1C (configuration not stated),n,u,10µM,u,n
S=C(NCC1CCCO1)N1CCN(c2nc(-c3ccc(Cl)cc3)cs2)CC1 (configuration not stated),u,n,u,u,35.5µM
COC(=O)/C(=N/Nc1ccc(C)cc1)N1CCCc2ccccc21,n,n,45µM,u,u
CC1=CC(C)(C)Nc2ccc(OC(=O)C(C)N3C(=O)c4ccccc4C3=O)cc21 (configuration not stated),u,n,10µM,u,22µM
CCCCNc1ccc(C(CC(N)=O)NC(=O)c2cc(C)cc(C)c2)cc1[N+](=O)[O-] (configuration not stated),n,n,x,n,n
O=C(N/N=C/c1ccc(Br)cc1)c1cc[n+](Cc2ccccc2)cc1,n,79.4µM,u,n,n
COc1ccc(OC)c(C2=CC(=O)C[C@H](c3ccc4c(c3)OCO4)C2)c1,n,x,n[0.501 µM],u,n
COc1ccc(CNC(=O)C2CCC(=O)N(CC3CCCCC3)C2)cc1 (configuration not stated),n,n,n,n,n
CC(C)/C=C/CN1CCC(Oc2ccc(C(=O)N3CCCC3)cc2)CC1,x,n,n,x,n
CSc1ccc(S(=O)(=O)N2CCN(Cc3ccc4c(c3)OCO4)CC2)cc1,n,n,79µM,n,n
CC1CSc2ccccc2NC1=S (configuration not stated),n,n,u,n,n
CC(C)c1nnc(NC(=O)CC(C)c2ccccc2)s1 (configuration not stated),n,n,x,n,u
c1ccc2c(Cc3c[nH]c4ccccc34)c[nH]c2c1,x,n,8.9µM!,x,x
COc1ccc(C(=O)N2CCN(c3ccccc3OC)CC2)cc1,n,n,u,n,n
Cn1c(=O)c2c(nc(CN3CCN(Cc4ccccc4)CC3)n2Cc2cccc(Cl)c2)n(C)c1=O,n,n,40µM,n,n
COc1cc2c(cc1O)-c1ccccc1CN(C)C2,x,n,x,x,x
COc1cccc(-c2csc(N3CCN(CC(=O)Nc4ccc5c(c4)OCO5)CC3)n2)c1,n,n,u,n,u
CN1C(=S)SC(N(O)C(=O)Nc2cccc3ccccc23)C1(C)C (configuration not stated),n,n,44.7µM,n,n
CCNC(=O)C1CC(=O)N(Cc2ccc3c(c2)OCO3)C(=Nc2ccc(F)cc2)S1 (configuration not stated),n,n,n,n,n
CC(=O)NNc1nc(-c2ccc(NC(C)=O)cc2)cs1,n,50µM,u,n,u
CC(=O)c1sc2nc(CSc3nncn3C)[nH]c(=O)c2c1C,n,n,n,n,n
SMILES,HP1b chromo inh,Sfp inh,G9a inh,JMJD2A Tudor,BAZ2B block
S=C(Nc1ccccc1)Nc1nc2ccccc2n1CCOc1ccc(Cl)cc1,u,u,n,u,7.1µM
Cc1ccc(Cn2ncc3c4sc(C)cc4n(C)c3c2=O)cc1,x,x,x,n,x
Cc1cccc(OCc2nc(C#N)c(N3CCCC3)o2)c1,u,n,x,n,39.8µM
CCN1CCC(N(Cc2ccc(F)cc2)C(=O)Nc2cccc(C(F)(F)F)c2)CC1,n,x,n,n,n
C#CCOCCOCCOCCNc1nc(N2CCN(C(=O)[C@H]([C@@H](C)CC)n3cc([C@@H](N)CC(C)C)nn3)CC2)nc(N2CCN(C(=O)[C@H](CCCCN)n3cc([C@@H](N)CO)nn3)CC2)n1,n,n,u,79µM,79µM
Oc1cccc(/C=N/N2CCCCC2)c1O,n,n,45µM,n,n
O=C(Nc1nc(NC(=O)c2ccco2)n(-c2ccccc2)n1)c1ccccc1,n,n,n[12.7 µM],n,44.7µM
O=C(Cn1ccn(-c2ccc(F)c(F)c2)c(=O)c1=O)c1ccc(F)cc1,n,x,n,n,u
